An excerpt weighted towards active compounds, which were near 5.7% of everything screened.
hgDAF12 agonist: activates the H. glycines DAF-12 receptor ligand-binding domain; HEK293 GAL4-hgDAF12 UAS-luciferase reporter, agonist luminescence; normalized to butyrate control; activation, % at 6.8 µM; 370,000 tested, 1.8% active;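 active means activation above a cutoff set at the mean of all screened compounds plus 3 SD, cut at about 10% in these data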;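 further: 0% = DMSO wells and 100% = sodium butyrate wells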
DAX1 inh-1: blocks DAX1 repression of SF-1 activated StAR promoter; 370,000 tested, 1.1% active; inhibition, % at 6.8 µM; HEK293T StAR-luciferase reporter, SF-1/DAX-1 repression relief; AID 652010;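 active means inhibition above the mean over all tested compounds plus 3 SD, cut at about 3.6% in these data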;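 further: 0% = DAX-1 cells with DMSO and 100% = cells lacking DAX-1 with DMSO; higher inhibition means more luminescence from relief of DAX-1 repression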
hcDAF12 agonist: H. contortus DAF-12 activation, primary screen; activation, % at 6.8 µM; 370,000 tested, 1.4% active; AID 652067; HEK293 hcDAF-12 lit1-tk-luc reporter, luminescence; 0% DMSO, 100% Δ7-dafachronic acid;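 active means activation above the mean of all tested compounds plus 3 SD, cut at about 5.5% in these data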;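 further: 100% = response to 3 µM Δ7-dafachronic acid high control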
DAX1 inh-2: NR0B1 (DAX1) inhibition | P51843 | HEK293 Gal4-DAX1 luciferase reporter, luminescence | inhibition, % at 6.75 µM | 340,000 tested, 0.99% active | AID 504766;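 active means inhibition above the mean over all tested compounds plus 3 SD, cut at about 4.2% in these data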;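 further: 0% = DAX1-transfected cells with DMSO and 100% = empty-vector control cells with DMSO; inhibition shows as a rise in luminescence from relieved DAX1 repression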
Target sequence (P51843 207-470 limits assumed): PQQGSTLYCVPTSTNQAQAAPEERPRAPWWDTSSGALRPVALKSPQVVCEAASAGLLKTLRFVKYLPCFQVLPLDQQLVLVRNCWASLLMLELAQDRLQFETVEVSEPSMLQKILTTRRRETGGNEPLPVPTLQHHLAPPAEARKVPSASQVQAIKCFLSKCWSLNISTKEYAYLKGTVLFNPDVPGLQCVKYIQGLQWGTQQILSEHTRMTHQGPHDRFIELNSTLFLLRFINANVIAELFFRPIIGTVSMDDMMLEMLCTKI
AHR activator: human AHR activation | 320,000 tested, 2.5% active | AHR-responsive luciferase reporter cells, luminescence | activation, % at 5 µM | P35869 | AID 2796; in the data active means activation above about 47%;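 further: 0% = vehicle wells and 100% = reference agonist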
ssDAF-12 act: activates DAF-12 receptor from parasite S. stercoralis | HEK293 ssDAF-12/GRIP1 lit1-tk-luc reporter, luminescence; % of 3 µM dafachronic acid response | activation, % at 6.8 µM | 370,000 tested, 1% active | AID 652126;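 active means activation above the mean over all tested compounds plus 3 SD, cut at about 0.9% in these data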;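 further: 0% = DMSO-only wells and 100% = 3 µM delta7-dafachronic acid wells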
hgDAF12 ag: hgDAF-12 agonism, confirmation assay | HEK293 GAL4-hgDAF12 luciferase reporter, agonist mode; percent of butyrate response | activation, % at 6.8 µM | 3,300 tested, 80% active | AID 743050 | shares compounds with hgDAF12 agonist;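 active means mean activation over triplicate wells above the hit cutoff derived from the earlier primary screen, cut at about 11% in these data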;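 further: 0% = DMSO low control and 100% = 2 mM sodium butyrate high control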
LXRb DAF12 ctr: LXR-beta agonism as DAF-12 counter-screen; shares compounds with hgDAF12 agonist; HEK293 Gal4-LXR luciferase reporter, 24 h; activation, % at 6.8 µM; 3,300 tested, under 10 active; AID 743051;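 active means mean activation of the triplicate above a set limit carried over from the primary screen, none filed active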
Numbers without * were called inactive; · = no result given; ! = not confirmed by another sample.

SMILES	hgDAF12 agonist	DAX1 inh-1	hcDAF12 agonist	DAX1 inh-2	AHR activator	ssDAF-12 act	hgDAF12 ag	LXRb DAF12 ctr
O=C(CCCc1ccncc1)c1ccccc1	13*	1	1	3	·	0	9	0
O=C(N/N=C/c1ccco1)c1cc(-c2ccc3ccccc3c2)n[nH]1	15*	2	3	2	3	0	0	0
O=C(COc1ccccc1[N+](=O)[O-])Nc1cccnc1	7	1	-1	1	-5	-1	·	·
Cc1ccc2nc(NC(=O)c3ccc(Br)o3)sc2c1	15*	2	6.3*	4	16	1	17*	1
CCCCCCCCN1C(=O)[C@@H](CC(=O)N2CCN(C(=O)OCC)CC2)C[C@@]2(C(=O)OC)C1=C[C@H](C(C)C)O[C@@H]2C1CC1	2	-1	0	·	·	-1	·	·
Cc1cc2sc(NC(=O)c3ccco3)nc2cc1Cl	14*	3	4	2	-3	-1	20*	1
S=C(NCCc1ccc(Cl)cc1)NC1CC1	16*	0	-1	1	2	-1	2	0
COc1ccccc1NS(=O)(=O)c1cccs1	3	0	0	-1	-1	-1	·	·
Cc1cccc(OC(=O)CCN2C(=O)C3C4C=CC(C5CC45)C3C2=O)c1C (configuration not stated)	2	0	0	0	-1	-1	·	·
CCc1ccc(C(=O)CN2CCSC2=N)cc1	20*	3	5.6*	2	7	1	17*	1
O=C1c2ccccc2C(=O)N1CCCCN(C(=O)c1cc([N+](=O)[O-])ccc1Cl)c1ccc(Cl)cc1	1	-1	-3	-1	-3	-1	·	·
CCN(CC)c1ccc(/C=N/NC(=O)c2ccco2)cc1	17*	1	5	-2	6	0	21*	1
COc1ccc(CC(=O)NCc2cn3ccsc3n2)cc1	-1	0	-1	3	1	-1	·	·
Cc1ccc(NC(=O)c2cc3cccc([N+](=O)[O-])c3[nH]2)cc1	13*	2	4	4	71*	1.3*	19*	1
C/C(=C\c1ccccc1)C(=O)NCCc1ccccc1	19*	3	4	1	1	0	16*	0
O=C(Nc1ccn(-c2ccccc2)n1)c1ccccc1Br	20*	1	0	2	4	0	5	0
CCCCN(C(=O)Cn1nnc2ccccc21)C(C(=O)NCc1ccco1)c1ccncc1 (configuration not stated)	1	0	-1	-1	0	-1	·	·
O=C1CC(NCCc2ccccc2)C(=O)N1CCc1ccccc1 (configuration not stated)	1	0	1	0	1	-1	·	·
Cc1nc(NC(=O)CSc2nnnn2C)sc1C	8	1	0	1	24	-1	·	·
C/C(=N\NC(=O)c1cc(-c2cccnc2)nc2ccccc12)c1ccc(O)cc1O	0	-1	-3	1	15	-2	·	·
CCCCNC(=S)N/N=C/c1cc(C)ccc1C	-1	-1	-3	-1	0	-1	·	·
CCCOc1ccc(-c2c(=O)n(O)c3ccccc3[n+]2[O-])cc1	20*	4.5*	6.2*	3	6	-1	13*	0
Cc1ccnc(NC(=S)NC(=O)/C=C/c2ccco2)c1	7	1	3	2	27	0	·	·
CCOc1ccccc1C(=O)Nc1ccc(NC(=O)c2ccccc2)cc1	-2	0	-1	1	2	-1	·	·
O=C(Nc1nc2ccc(Br)cc2s1)c1ccco1	13*	3	6.1*	1	12	1	17*	1
SMILES	hgDAF12 agonist	DAX1 inh-1	hcDAF12 agonist	DAX1 inh-2	AHR activator	ssDAF-12 act	hgDAF12 ag	LXRb DAF12 ctr
O=C(Cn1c(=O)n(Cc2ccccc2)c(=O)c2cc(Cl)ccc21)NCC1CCCO1 (configuration not stated)	-1	0	-1	2	2	-2	·	·
Cc1cccc2cc3ccccc3nc12	2	0	0	0	0	-2	·	·
Cc1ccc(C)c2nc(SCC(=O)NCc3cccs3)c(C#N)cc12	-3	0	0	0	0	-1	·	·
COc1ccc(O)c(C2=Nc3ccccc3N=C(c3ccccc3)C2)c1	14*	1	3	3	18	0	0	0
N/C(=N\OC(=O)/C=C/c1ccccc1)c1ccccc1	17*	4.3*	2	3	4	1	15*	1
Cc1csc(NC(=O)c2ccc3c(c2)OCO3)n1	17*	2	4	1	8	-1	16*	1
CC(C)C(N)c1csc(Nc2nncc3ccccc23)n1 (configuration not stated)	14*	3	2	·	·	-1	8	0
C=CCNc1nc(-c2ccc(Cl)cc2)cs1	14*	2	4	4	-2	1	15*	1
Cc1ccc(CNC(=O)CCn2c(=O)oc3ccccc32)cc1	13*	-1	0	0	-3	0	1	0
CCOC(=O)c1ccc(OS(=O)(=O)c2ccccc2)c(OC)c1	16*	3	4	1	2	0	11*	1
Cc1ccc2nc(-c3ccc(NC(=O)CSc4nnc(Cc5cccs5)n4C)cc3)sc2c1	13*	2	4	·	·	0	16*	1
Cc1ccnc(NC(=O)/C=C/c2cccs2)c1	16*	3	5.6*	1	7	0	19*	1
O=C(Nc1ccc2c(c1)CCC2)c1cc(F)cc(F)c1	14*	4.1*	0	2	0	0	13*	0
COc1ccc(N(CC(=O)NCCSC2CCCCC2)S(=O)(=O)c2ccccc2)c(OC)c1	-1	1	-1	1	-1	-1	·	·
CC(C)Oc1cccc(C(=O)Nc2ccccc2N2CCOCC2)c1	1	-1	0	1	15	-1	·	·
COc1ccc2nc(SCC(=O)Nc3ccc4c(c3)OCCO4)[nH]c2c1	-8	-3	-5	-1	15	-3	·	·
O=c1c2cc(N3CCOCC3)ccc2[nH]c(=S)n1CCCN1CCCCCC1	1	2	-1	1	1	0	·	·
CCc1ccc2nc(N(CCN(C)C)C(=O)/C=C/c3cccs3)sc2c1	·	·	·	1	12	·	·	·
CCOc1cc(CNc2ccc(S(N)(=O)=O)cc2)ccc1OCC(=O)NC(C)(C)C	-2	-1	-2	1	1	-1	·	·
CC1CCN(CCCCOc2ccc(F)cc2)CC1	·	·	·	2	1	·	·	·
